# From PubChem BioAssay AID1508600 (Functional Genomics Laboratory (NCATS/FGL), 2020)
# In all, about 53,000 sequences went through this assay and about 3,700 (7%) were called active.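 How the source made its calls: active means gene knockdowns whose robust z-score for IL-1 alpha signal is at least 2 or at most -2, so actives lie on both sides; inactive means the rest.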 The entries come from a sample that favours actives as a whole.
# Assay: Components of the Cytosolic LPS Sensing Pathway: Gene Identification via Genome-wide siRNA Screen;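 further: robust z of the log signal after scaling to non-targeting control siRNA wells of the plate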
# Conditions: RAW264.7 macrophages, IL-1a HTRF, actives lie on both sides, screened at 100 nM (by protocol), cells primed 5 h with Pam3CSK4 first
# Outline: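 RAW264.7 mouse macrophages reverse-transfected with single siRNAs (100 nM final) for 48h, primed with Pam3CSK4 for 5 hours, then transfected with LipidA for 24 hour. Supernatant IL-1a read by HTRF; values normalized to negative-control median, log-transformed robust z-scores.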
row,Sequence,z-score
1,GGGUGUCUUCAACAAGUACTT against Dnttip1,-1.71 (inactive)
2,CCACUCUAAUGAUGUUUUUTT against Slc46a3,0.411 (inactive)
3,CCAAUGAGUUAAUCACCUUTT against Olfr1135,0.587 (inactive)
4,GGUAUACUAACUUUUAAGGTT against Fmo1,-0.228 (inactive)
5,GGACUGUCAGUACUGUCAATT against Agr3,0.445 (inactive)
6,GGCGAAUGUGUGAAGAGGCTT against H2-Q5,-1.97 (inactive)
7,GCCAAUAAUUGUCACACAUTT against Adgrg3,1.94 (inactive)
8,CGGGACUAUUAUUACUCCATT against Ap2m1,-1.22 (inactive)
9,GGCUCAGAUCUUUGACUACTT against Pnp,-0.232 (inactive)
10,GGAAGGAAUUGGUUACCUATT against Cep72,-0.2 (inactive)
11,GCAAAAGGAAACGAUCUCATT against Fbxo43,-0.302 (inactive)
12,GCUAGACCUCACUGUUUUUTT against Sprr2i,1.03 (inactive)
13,GGAUAUCAACAGAUACAUCTT against Serpina12,-0.493 (inactive)
14,GGUUUCUGCCCAGAGUCUATT against 2010106E10Rik,-2.78 (active)
15,GGCAAGACUAUGAAUAUAATT against Ufsp2,-0.486 (inactive)
16,CGGAAGGAAGUGCCUAAACTT against Rcc2,0.668 (inactive)
17,GGAAAAAAAACACUGACUGTT against Hoxa5,1.05 (inactive)
18,GGGACACUUUCACUUGUUCTT against Rmnd5a,0.159 (inactive)
19,GCUAAGAUUCCUUCCAGUATT against Adm2,0.98 (inactive)
20,GUACCCAAAAUGUUGAUGATT against Olfr979,0.794 (inactive)
21,GGAGAAUUAACUGUUCCUCTT against Kcnmb2,2.23 (active)
22,GGUGGAGAAGCAGAUGCUUTT against Nek2,2.25 (active)

row,Sequence,z-score
1,GGCAAUCAUUGGACUAUACTT against Nckap1,-2.81 (active)
2,GGCUCUCAUUGAUGCAUGUTT against Cpeb4,-0.264 (inactive)
3,GGUACCGUCAGUUGUCCUATT against Rnf4,-1.86 (inactive)
4,GGGUAGGAGGAAAGUGUUCTT against Olfr1093,1.55 (inactive)
5,CCUAACGGUCAGAAGUUGATT against Ccng1,0.39 (inactive)
6,CCCACAGAACCACACAUUCTT against H2-DMa,3.11 (active)
7,GGUUAUAUGCAGAGGAACUTT against Arid1a,-0.436 (inactive)
8,GGCUCAAGGCUGAGUUUCATT against En2,0.704 (inactive)
9,GGAUUGCCCUGUUGUGGUGTT against Snx17,-0.227 (inactive)
10,GGCGGUGUUUUACUACAAGTT against Capn7,3.99 (active)
11,CAAUAACACUGGUGCCGACTT against Adam34l,1.73 (inactive)
12,CGGUCUGCUCUACAUUGUCTT against Nek4,1.39 (inactive)
13,GGGAAAUGCUUCUAAAAAUTT against Pcdhb11,0.377 (inactive)
14,GGACUCUGUAGUUGAAGAUTT against Pogz,-0.882 (inactive)
15,CCUUCUAUUCACUUUACCATT against Vmn1r87,-0.907 (inactive)
16,GGUGCCCAUAAUAGCCAUCTT against Polr2c,-1.02 (inactive)
17,GGCGGAGUUUUUAAUACUCTT against Upb1,1.79 (inactive)
18,GGUUUUUCUUCUGCUGGUGTT against Olfr1256,1.64 (inactive)
19,GGACUAAGAUUUGUGUUAGTT against Ccdc127,2.15 (active)
20,CCGGAUGGGAAUCGCUAAATT against Slc22a13b,2.17 (active)
21,GGUUUUUAAGGGAAGGCCCTT against Ntmt1,0.284 (inactive)
22,CCGAAGCAUGAAGAAUCUATT against Tubd1,0.544 (inactive)

row,Sequence,z-score
1,CGGAUUCACAAGAACACCUTT against Pramel12,-0.157 (inactive)
2,GGAGAACAGACACAGGGUGTT against Dlgap5,-0.284 (inactive)
3,GGUUAAAAUGCCAUAACAATT against Ksr1,-1.26 (inactive)
4,GGUCUGAAGAAGAUUCUGGTT against Unc45a,0.33 (inactive)
5,GCGAGAUUCUUGCUUACUCTT against Slc66a2,-0.472 (inactive)
6,GGGAAGUCAUUCACAUAUUTT against Rab39b,-1.58 (inactive)
7,GGCAAAGAUCUUAUGGAGATT against Csf3r,0.0079 (inactive)
8,GGACAUAAAACUUUUCAGUTT against Foxf2,1.02 (inactive)
9,GGACCAGAGGAGAUUUCAATT against Ern2,1.56 (inactive)
10,UUCACUGUAAGAAUUGUCUTT against Vmn1r93,-2.11 (active)
11,GGUUUAAGAAAAAAGGAGCTT against Rab43,-0.182 (inactive)
12,GGUGUUGGAUCAUGAUGUUTT against Nf2,-2.14 (active)
13,GGUGUUGUCAGAAGUUUAATT against Slc22a13b,1.8 (inactive)
14,GGGCUUUCUCAGAAAAGAATT against Olfr508,-1.29 (inactive)
15,GGAAUUCAUACCCUUGUUGTT against B3gnt5,-0.486 (inactive)
16,CGUGUGAAGUAAAGAUGUUTT against Mrpl57,0.212 (inactive)
17,GACACUGUCAAAUUAUGGATT against Vmn1r74,-0.581 (inactive)
18,GGCUUUGUAGAAAAUUCAUTT against Polr2a,-2.15 (active)
19,GGAAGAAAUGCAUAAUGCATT against Mesd,0.236 (inactive)
20,CCGCUGCAUAGCAUGUACATT against Dusp23,0.901 (inactive)
21,GGAGGACCAAGAGGACAUUTT against Tbl3,0.468 (inactive)
22,GCUGCACGAUCGGAAUGGUTT against Ssh1,-0.678 (inactive)

row,Sequence,z-score
1,GGUGAUCUAGAAACAACCCTT against Tmco5,0.243 (inactive)
2,GGAGCAAGAUGAAGAAGAGTT against Ticam2,-2.26 (active)
3,GUUCCACCAGAUUUUCUAATT against Vmn1r28,2.6 (active)
4,CGGGAUAGCUGUCCUGUUATT against Mrps14,0.127 (inactive)
5,GGCACCUGUUAAAAAUGAATT against Prag1,-0.771 (inactive)
6,GGAGGCCAAAGGACUGAUCTT against Hectd4,1.56 (inactive)
7,GGUUACCAUGUGAAGCAGGTT against Tnfrsf14,-0.461 (inactive)
8,CGGAUAUUUACGAACUUACTT against Pitpnb,1.24 (inactive)
9,GUAAGGUCACCGGGUUGCATT against Lor,0.547 (inactive)
10,CGAUGGAAGUUUAAACCUCTT against Htr1a,0.326 (inactive)
11,GGAGAUUCGGACAAAGUGATT against Rhcg,-1.31 (inactive)
12,GGUAAUUAAAACCAUGGAGTT against Rex1bd,-0.0412 (inactive)
13,CCGACAUUCGAGUUUUGCGTT against Rrp9,-0.532 (inactive)
14,GGGCAUGGGAUUUAAUUCUTT against Dnajc11,1.54 (inactive)
15,CCGCAUGUUUGGAAAGGAUTT against Cabp4,-0.484 (inactive)
16,GGCAAUGAGAAAGUUACUCTT against Olfr1102,1.65 (inactive)
17,GGUCCAAGAGGAAAGACAATT against Adarb2,0.67 (inactive)
18,GGAUCAUAGUUACAAGGCUTT against L3mbtl2,0.458 (inactive)
19,GGAAAACCCAGGUCAGAAUTT against Serpina9,-1.07 (inactive)
20,GCUCUUCCGAUUAAUGCAGTT against Gabra6,2.87 (active)
21,GGAGCUUUUAAGAAUGUGGTT against Ireb2,-1.57 (inactive)
22,GGAAUCCUCUAAAUGACCUTT against Vmn1r174,-1.49 (inactive)

row,Sequence,z-score
1,CCCUAUUAGUGGAAGCAUGTT against Zfp738,-1.94 (inactive)
2,GGAAAACCAGCUAAUUAUCTT against Ptger3,-0.23 (inactive)
3,GGGCGAAGAUACAAGUGACTT against Tnp2,-1.76 (inactive)
4,CCAAAUCGCUUCACAUAAUTT against Atp6v1g2,-1.1 (inactive)
5,GGAAAUCUGUUCUUGAAGGTT against Pcdhb4,-0.0811 (inactive)
6,GCUAUGCUGUUUUAUGUGATT against Synpr,0.212 (inactive)
7,GGAUAUCAGGGUUGUUAAGTT against Txnl4b,0.952 (inactive)
8,GCUACAGGGAAAAAGUUCCTT against Olfr994,0.383 (inactive)
9,GGAAUUCAAGGGCUCCACATT against Grip1,0.378 (inactive)
10,GGAUGAAGAGAAAGUUCUATT against Mak,2.49 (active)
11,GGACAUGACCAAAAGGCUGTT against Zfp706,3.84 (active)
12,GGAAAAGGUUAAGAAAGCATT against Krr1,-2.53 (active)
13,CGGGAUCUUAGAAGAGCAATT against Ptpre,2.6 (active)
14,GGAGAAGAAUUCUUACAGGTT against Fbxo16,0.468 (inactive)
15,GGGACUUUAAAAAAGACUCTT against Olfr1366,2.1 (active)
16,CGAUUGUCGGGUUUUGUUUTT against Nutf2,-2.53 (active)
17,GGUUUGUUUUCAGAUGAAGTT against Washc2,0.155 (inactive)
18,GGGAUCUGGAUGAGGUCAATT against Tcf7l1,3.02 (active)
19,GGAAUAUGUGCAGAAGCUGTT against Fgd2,-1.2 (inactive)
